The results in this text go back to ChEMBL document CHEMBL1201862, “PubChem BioAssay data set” (2004).

SMILES strings stand for the structures. Among all 400,000 compounds or so, about 2,100 (0.53%) were called active. Not shown: some 14% with an inconclusive outcome. This is one part of a sample in which actives are shown more often than they occur. The rule behind the calls is not given here.

In the experiment the target is Ataxin-2 (Homo sapiens) (UniProt Q99700). In words: qHTS for Inhibitors of ATXN expression. The experiment is classed as functional. A general note: Quantitative high-throughput screening tests each substance at several concentrations.
Sequence of Ataxin-2 (Homo sapiens) (Q99700 whole entry): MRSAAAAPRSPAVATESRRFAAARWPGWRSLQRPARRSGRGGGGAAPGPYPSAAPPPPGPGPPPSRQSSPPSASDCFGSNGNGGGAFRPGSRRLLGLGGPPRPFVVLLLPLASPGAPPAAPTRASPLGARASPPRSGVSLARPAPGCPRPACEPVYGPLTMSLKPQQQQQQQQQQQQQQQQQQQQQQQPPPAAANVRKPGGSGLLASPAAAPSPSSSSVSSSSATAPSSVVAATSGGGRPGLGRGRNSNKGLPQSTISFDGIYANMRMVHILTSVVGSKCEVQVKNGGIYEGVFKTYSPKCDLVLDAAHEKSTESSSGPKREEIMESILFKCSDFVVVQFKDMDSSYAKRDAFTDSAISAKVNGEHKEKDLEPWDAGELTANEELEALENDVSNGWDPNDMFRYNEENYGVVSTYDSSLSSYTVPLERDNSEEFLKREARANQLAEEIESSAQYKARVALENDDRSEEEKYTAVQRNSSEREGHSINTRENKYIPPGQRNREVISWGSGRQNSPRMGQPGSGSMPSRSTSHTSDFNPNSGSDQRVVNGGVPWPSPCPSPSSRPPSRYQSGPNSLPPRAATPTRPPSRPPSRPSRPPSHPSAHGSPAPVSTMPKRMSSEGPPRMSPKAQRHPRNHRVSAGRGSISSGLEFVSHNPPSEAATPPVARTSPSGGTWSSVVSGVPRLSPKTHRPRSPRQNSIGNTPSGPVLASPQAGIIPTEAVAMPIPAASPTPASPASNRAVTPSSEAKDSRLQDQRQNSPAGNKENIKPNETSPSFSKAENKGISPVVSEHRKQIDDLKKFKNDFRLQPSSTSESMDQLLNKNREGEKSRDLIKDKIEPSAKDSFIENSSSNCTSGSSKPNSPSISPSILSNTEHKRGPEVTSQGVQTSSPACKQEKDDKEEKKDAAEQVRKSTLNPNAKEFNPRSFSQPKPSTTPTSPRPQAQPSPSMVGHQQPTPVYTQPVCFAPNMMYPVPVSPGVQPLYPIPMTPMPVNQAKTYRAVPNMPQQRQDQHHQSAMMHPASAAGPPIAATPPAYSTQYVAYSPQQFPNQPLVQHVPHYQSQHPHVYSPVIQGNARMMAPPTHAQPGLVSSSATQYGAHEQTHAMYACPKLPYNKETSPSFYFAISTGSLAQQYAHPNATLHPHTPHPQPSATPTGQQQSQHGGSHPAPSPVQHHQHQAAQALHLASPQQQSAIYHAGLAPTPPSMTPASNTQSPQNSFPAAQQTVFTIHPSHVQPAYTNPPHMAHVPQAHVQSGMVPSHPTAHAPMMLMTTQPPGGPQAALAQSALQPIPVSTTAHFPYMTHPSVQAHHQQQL
For the molecule `O=C(CCCCCn1c(=S)[nH]c2ccc(N3CCOCC3)cc2c1=O)NC1CCN(Cc2ccccc2)CC1`, the Potency entry was “inactive”.

With `Cn1c(SCc2cc(O)nc(C(C)(C)C)n2)nnc1C(F)(F)F`, the Potency entry is “inactive”.

`Cc1nnc(Sc2cc(NCCCO)c([N+](=O)[O-])c3nonc23)s1`: the Potency is 21.2 µM (active). For the molecule `O=S(=O)(Nc1ccccc1N1CCOCC1)c1ccccc1C(F)(F)F`, the Potency result was “inactive”. On to `Cc1ncc(CO)c(/C=N/NC(=O)c2ccccc2Br)c1O`, for which the Potency entry is “inactive”. `CCOC(=O)N1CCN(c2nc(-c3ccccc3)c3cc(C)ccc3n2)CC1`: the Potency entry was “inactive”. As to `C=CCNC(=O)c1cc2c(=O)n3ccccc3nc2s1`, the Potency entry is “inactive”.

As to `Cc1ccnc(N2C(=O)c3cccc4c([N+](=O)[O-])ccc(c34)C2=O)c1`, the Potency result was “inactive”. As to `CCOC(=O)c1c(NC(=O)C(C)Sc2c[nH]c3ccccc23)sc2c1CCC2` (centres undefined), the Potency is 3.16 µM (active).

For the molecule `CN(C)CCNc1nc2sc3c(c2c(=O)n1CCc1ccccc1)CCCCC3`, the Potency was 22.4 µM (active). For the molecule `O=C(O)c1cccc(-n2cccc2/C=C2/NC(=O)N(c3ccc(Cl)cc3)C2=O)c1`, the Potency result is “inactive”.

Turning to `Cc1cccc(N2CCN(C(=O)Cc3ccccc3[N+](=O)[O-])CC2)c1C`, the Potency entry was “inactive”.

For the molecule `Sc1nnc(-c2cc3c(s2)-c2ccccc2CC3)o1`, the Potency entry was “inactive”. With `COC(=O)c1ccc(/C=N/Nc2nc(C)c(C)s2)cc1`, the Potency entry is “inactive”.

With `CCN(CC)c1ccc(N=Nc2nc[nH]n2)cc1`, the Potency is 10 µM (active).

As for `CCc1nc2ccccc2c(C(=O)OCC(=O)C(C)(C)C)c1C`, the Potency result is “inactive”. For the molecule `Fc1ccc(-c2ncc3ccccn23)cc1`, the Potency result was “inactive”.

Regarding `CCOC(=O)CSc1nnc2n(-c3ccccc3)c(=O)c3c4c(sc3n12)CC(C(C)(C)C)CC4` (centres undefined), the Potency was 35.5 µM (active). As to `Cn1c(=O)c(/C=C/c2ccc(F)cc2)nc2ccccc21`, the Potency entry was “inactive”.

Turning to `COc1ccc(-n2sc3ccccc3c2=O)cc1`, the Potency is 22.4 µM (active). In the case of `COc1cccc(-c2cc(C(=O)N/N=C/c3cccc(OC)c3OC)c3ccccc3n2)c1`, the Potency entry is “inactive”.

`Cc1c(-c2cccc(NC(=O)c3ccco3)c2)nc2ncccn12`: the Potency entry is “inactive”.

For the molecule `Cc1ccccc1N1CCN(Cc2nc(Cc3ccccc3)no2)CC1`, the Potency entry is “inactive”. For the molecule `COCCNC(=O)c1c(N)n(CCC2=CCCCC2)c2nc3ccccc3nc12`, the Potency result was “inactive”. Take `CC[n+]1c(/C=C/c2ccc(N(C)C)cc2)ccc2ccccc21`: the Potency was 10 µM (active). With `Cc1ccc(-c2csc3ncnc(Sc4nnc(CN5CCCCCC5=O)o4)c23)cc1` the figure was 39.8 µM (active).

On to `CN(C)c1ccc(/C=C/c2cccc[n+]2[O-])cc1`, for which the Potency entry was “inactive”. For `Cc1cccc(/C=N/NC(=O)c2cc(Br)ccc2O)n1`, the Potency result is “inactive”. For `O=C(O)c1ccccc1Nc1ccc([N+](=O)[O-])cc1`, the Potency entry is “inactive”. As for `CCCCNc1nc2cccnc2s1`, the Potency result was “inactive”. With `COc1ccc(S(=O)(=O)N(CC(=O)NCc2ccccc2)c2ccc(C)cc2)cc1OC` the figure was 35.5 µM (active); with `O=C(Nc1c(C(=O)c2ccc(F)cc2)oc2ccccc12)c1cc(-c2ccccc2)on1`, “inactive”. With `COc1ccccc1CNc1ccc(Br)cn1`, the Potency result was “inactive”. Consider `CC(C)C1C(=O)N(Cc2cn(CCC3OCCCO3)nn2)CCS(=O)(=O)N1Cc1ccc(-c2ccc(Cl)c(Cl)c2)cc1` (centres undefined), for which the Potency is 31.6 µM (active). As to `CCCc1cc(=O)oc2cc(OCC(=O)NCCN3CCOCC3)c(Cl)cc12`, the Potency result was “inactive”.

For the molecule `O=[N+]([O-])c1ccc(Cc2nnc(O)c3ccccc23)cc1`, the Potency result is “inactive”. Regarding `CCOC(=O)c1cc2c(=O)n3ccccc3nc2n(CC(C)C)/c1=N\C(=O)C(C)Oc1ccccc1` (centres undefined), the Potency result was “inactive”. Regarding `O=C(C1CCCO1)N(c1ccc(F)cc1)C1C=CS(=O)(=O)C1` (centres undefined), the Potency entry was “inactive”.

`Cc1ccc(S(=O)(=O)CCC(=O)OCCOc2ccc(Br)cc2)cc1`: the Potency result is “inactive”. As to `COc1ccc(C2C=C(c3ccccc3)Nc3nc(CCCO)nn32)cc1` (centres undefined), the Potency result is “inactive”. For `COc1ccc(OC(C)C(=O)N(C)Cc2nc(-c3ccccc3)no2)cc1` (centres undefined) the value was “inactive”; for `CCOC(=O)c1c(CC(C)C)csc1NC=C1C(=O)CCCC1=O`, 39.8 µM (active); for `Cc1ccc(CNC(=O)c2cccc3c2C(=O)c2ccc(N4CCC(C)CC4)cc2S3(=O)=O)cc1`, “inactive”. Take `Cc1nn2c(NC(C)C)c3c(nc2c1-c1ccccc1)CCC3`: the Potency entry was “inactive”. Consider `Cc1cccc(N2C(=O)c3ccccc3C2=O)n1`, for which the Potency entry was “inactive”.

As for `Oc1c(N=NC(S)=Nc2ccccc2F)c2ccccc2n1Cc1ccc(Cl)cc1`, the Potency entry is “inactive”.

For `CC(C)N1CCC(N2CCN(Cc3cccc4nonc34)CC2CCO)CC1` (centres undefined), the Potency result was “inactive”. For `CC(/C=N\NC(=O)Cn1cncn1)=C/c1ccc(C(C)C)cc1`, the Potency result is “inactive”. Regarding `CC(C)Cn1c([N+](=O)[O-])nc2c1c(=O)[nH]c(=O)n2C`, the Potency is 29.9 µM (active). For `Cc1ccc(S(=O)(=O)N2C[C@H]3n4c(=O)ccc(=O)n4C[C@H](OC(=O)NCc4ccccc4F)[C@@]3(O)C2)cc1`, the Potency was 35.5 µM (active). For `Cc1cccc(N2C(=O)/C(=C\Nc3ccccc3)c3ccccc3C2=O)n1` the value was “inactive”. As for `CN1CCN(c2ccc(Cl)cc2NC(=O)/C=C/c2ccc(F)cc2)CC1`, the Potency result is “inactive”. With `CC(=O)N1CCC(=NNc2ncc(C(F)(F)F)cc2Cl)CC1`, the Potency entry is “inactive”. With `COc1ccc(/C=C/C(=O)Nc2ccc(Cl)c(Cl)c2)cc1OC` the figure was 31.6 µM (active). With `CC1CCCCC1NC(=O)CCn1c(=S)[nH]c2ccccc2c1=O` (centres undefined) the entry was “inactive”; with `COc1ccc2c(Sc3ccc(Cl)cc3)c(C(=O)NCCCN3CCCCC3)[nH]c2c1`, 39.8 µM (active); with `CCc1ccc(CN2CCN(c3ncccn3)CC2)cc1`, “inactive”.

On to `CCN(C(=O)COC(=O)c1ccc(OC)c(S(=O)(=O)N(C)Cc2ccccc2)c1)C1CCS(=O)(=O)C1` (centres undefined), for which the Potency result is “inactive”. Turning to `O=C1c2ccccc2C(Nc2ccc(Cl)cn2)N1c1cccnc1` (centres undefined), the Potency entry was “inactive”. In the case of `CCN1CCN(Cc2ccc(NC(=O)c3ccc(C)c(NC(=O)c4cccc5[nH]ccc45)c3)cc2C(F)(F)F)CC1`, the Potency is 35.5 µM (active). `COc1ccc2nc(O)c(C(=O)O)cc2c1`: the Potency entry was “inactive”. For `CC(C)(C)CC(C)(C)NCC(O)COCCOc1ccc(Br)cc1` (centres undefined) the value was 39.8 µM (active); for `COc1ccc(C2C=C(c3ccc(F)cc3)Nc3nc(-c4ccc(Cl)cc4)nn32)cc1` (centres undefined), “inactive”. As for `CC(C)c1ccc(O)c(C(=O)c2cnn(-c3ccccc3)c2)c1`, the Potency entry was “inactive”.
